The supplement of paper PMC11732987, “Enantioselective OTUD7B fragment discovery through chemoproteomics screening and high-throughput optimisation” (Communications Chemistry, 2025)

Tests used:
Experiment in all cases: log2 ratio of Biotin-Ahx-Ub-VS probe labelling (fragment/DMSO); higher = less target engagement (more negative = stronger competition), active = hit call of the paper (q ≤ 0.05, log2 ratio ≤ -1)
Conditions in all cases: compound concentration: 200 uM; treatment time: 3 h
USP19 = target: T1, USP19 (UniProt O94966)
T1 sequence (whole entry): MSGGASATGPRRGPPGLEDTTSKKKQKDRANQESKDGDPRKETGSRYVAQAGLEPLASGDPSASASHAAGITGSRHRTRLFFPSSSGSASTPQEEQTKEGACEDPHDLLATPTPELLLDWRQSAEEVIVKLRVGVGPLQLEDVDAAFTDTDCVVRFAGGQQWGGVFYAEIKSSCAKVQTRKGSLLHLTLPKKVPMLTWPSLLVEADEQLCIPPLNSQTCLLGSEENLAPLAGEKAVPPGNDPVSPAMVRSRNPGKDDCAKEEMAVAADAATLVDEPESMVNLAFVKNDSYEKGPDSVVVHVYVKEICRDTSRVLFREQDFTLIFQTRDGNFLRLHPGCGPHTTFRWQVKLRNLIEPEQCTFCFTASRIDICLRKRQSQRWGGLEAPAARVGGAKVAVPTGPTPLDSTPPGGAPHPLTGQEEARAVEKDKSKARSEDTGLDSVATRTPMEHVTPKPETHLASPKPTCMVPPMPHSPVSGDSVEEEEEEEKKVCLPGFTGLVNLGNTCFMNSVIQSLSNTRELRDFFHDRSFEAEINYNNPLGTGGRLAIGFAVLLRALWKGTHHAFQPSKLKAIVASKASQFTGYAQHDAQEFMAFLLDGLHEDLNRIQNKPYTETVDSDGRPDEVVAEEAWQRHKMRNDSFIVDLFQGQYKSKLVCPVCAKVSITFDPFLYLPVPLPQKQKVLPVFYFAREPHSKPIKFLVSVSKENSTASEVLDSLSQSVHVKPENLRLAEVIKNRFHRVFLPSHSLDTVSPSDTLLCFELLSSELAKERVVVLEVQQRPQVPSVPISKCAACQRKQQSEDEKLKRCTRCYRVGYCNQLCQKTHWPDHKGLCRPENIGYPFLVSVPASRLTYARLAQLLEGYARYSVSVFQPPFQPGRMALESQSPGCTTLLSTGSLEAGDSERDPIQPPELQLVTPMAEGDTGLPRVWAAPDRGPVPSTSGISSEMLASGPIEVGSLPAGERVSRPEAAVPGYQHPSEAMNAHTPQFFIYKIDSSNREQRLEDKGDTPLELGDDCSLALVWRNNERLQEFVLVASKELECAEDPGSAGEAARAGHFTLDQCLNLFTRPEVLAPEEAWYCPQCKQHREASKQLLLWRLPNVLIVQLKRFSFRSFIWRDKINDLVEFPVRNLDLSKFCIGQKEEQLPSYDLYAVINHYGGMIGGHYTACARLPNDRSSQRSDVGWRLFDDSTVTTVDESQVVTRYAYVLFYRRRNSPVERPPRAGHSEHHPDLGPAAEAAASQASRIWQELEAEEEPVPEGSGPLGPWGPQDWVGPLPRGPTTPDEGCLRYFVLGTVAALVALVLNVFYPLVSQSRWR
How it was run: (§1)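 Labelled DUBs from HEK293T lysate were NeutrAvidin-enriched, digested with LysC and trypsin, and run by diaPASEF LC-MS/MS. Before that, each 495 µg sample in Tris/CHAPS/IGEPAL buffer with protease inhibitors was treated in triplicate with fragment at 200 µM or vehicle for 3 h, then with Biotin-Ahx-Ub-VS at 0.5 µM final for 1 h. Values are average log2 ratios of fragment over vehicle by unpaired t-test, based on global-median-normalised Spectronaut label-free quantities from proteins with ≥2 unique peptides.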

USP22 = target: T2, USP22 (UniProt Q9UPT9)
T2 sequence (whole entry): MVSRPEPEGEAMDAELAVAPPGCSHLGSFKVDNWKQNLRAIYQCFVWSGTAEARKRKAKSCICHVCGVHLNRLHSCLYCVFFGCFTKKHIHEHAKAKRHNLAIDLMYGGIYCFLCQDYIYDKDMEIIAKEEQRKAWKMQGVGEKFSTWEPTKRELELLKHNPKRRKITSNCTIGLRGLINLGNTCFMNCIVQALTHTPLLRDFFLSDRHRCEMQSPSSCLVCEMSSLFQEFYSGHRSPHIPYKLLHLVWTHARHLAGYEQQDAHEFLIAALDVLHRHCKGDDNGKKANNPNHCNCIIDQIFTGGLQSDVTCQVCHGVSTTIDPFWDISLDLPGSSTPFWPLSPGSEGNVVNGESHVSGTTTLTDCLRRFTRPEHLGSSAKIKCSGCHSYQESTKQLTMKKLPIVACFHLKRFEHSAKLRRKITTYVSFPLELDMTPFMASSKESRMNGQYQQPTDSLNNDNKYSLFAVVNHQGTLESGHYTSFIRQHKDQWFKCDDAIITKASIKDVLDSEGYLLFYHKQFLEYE
How it was run: as §1

USP24 = USP24 (UniProt Q9UPU5)
USP24, sequence (Q9UPU5 whole entry): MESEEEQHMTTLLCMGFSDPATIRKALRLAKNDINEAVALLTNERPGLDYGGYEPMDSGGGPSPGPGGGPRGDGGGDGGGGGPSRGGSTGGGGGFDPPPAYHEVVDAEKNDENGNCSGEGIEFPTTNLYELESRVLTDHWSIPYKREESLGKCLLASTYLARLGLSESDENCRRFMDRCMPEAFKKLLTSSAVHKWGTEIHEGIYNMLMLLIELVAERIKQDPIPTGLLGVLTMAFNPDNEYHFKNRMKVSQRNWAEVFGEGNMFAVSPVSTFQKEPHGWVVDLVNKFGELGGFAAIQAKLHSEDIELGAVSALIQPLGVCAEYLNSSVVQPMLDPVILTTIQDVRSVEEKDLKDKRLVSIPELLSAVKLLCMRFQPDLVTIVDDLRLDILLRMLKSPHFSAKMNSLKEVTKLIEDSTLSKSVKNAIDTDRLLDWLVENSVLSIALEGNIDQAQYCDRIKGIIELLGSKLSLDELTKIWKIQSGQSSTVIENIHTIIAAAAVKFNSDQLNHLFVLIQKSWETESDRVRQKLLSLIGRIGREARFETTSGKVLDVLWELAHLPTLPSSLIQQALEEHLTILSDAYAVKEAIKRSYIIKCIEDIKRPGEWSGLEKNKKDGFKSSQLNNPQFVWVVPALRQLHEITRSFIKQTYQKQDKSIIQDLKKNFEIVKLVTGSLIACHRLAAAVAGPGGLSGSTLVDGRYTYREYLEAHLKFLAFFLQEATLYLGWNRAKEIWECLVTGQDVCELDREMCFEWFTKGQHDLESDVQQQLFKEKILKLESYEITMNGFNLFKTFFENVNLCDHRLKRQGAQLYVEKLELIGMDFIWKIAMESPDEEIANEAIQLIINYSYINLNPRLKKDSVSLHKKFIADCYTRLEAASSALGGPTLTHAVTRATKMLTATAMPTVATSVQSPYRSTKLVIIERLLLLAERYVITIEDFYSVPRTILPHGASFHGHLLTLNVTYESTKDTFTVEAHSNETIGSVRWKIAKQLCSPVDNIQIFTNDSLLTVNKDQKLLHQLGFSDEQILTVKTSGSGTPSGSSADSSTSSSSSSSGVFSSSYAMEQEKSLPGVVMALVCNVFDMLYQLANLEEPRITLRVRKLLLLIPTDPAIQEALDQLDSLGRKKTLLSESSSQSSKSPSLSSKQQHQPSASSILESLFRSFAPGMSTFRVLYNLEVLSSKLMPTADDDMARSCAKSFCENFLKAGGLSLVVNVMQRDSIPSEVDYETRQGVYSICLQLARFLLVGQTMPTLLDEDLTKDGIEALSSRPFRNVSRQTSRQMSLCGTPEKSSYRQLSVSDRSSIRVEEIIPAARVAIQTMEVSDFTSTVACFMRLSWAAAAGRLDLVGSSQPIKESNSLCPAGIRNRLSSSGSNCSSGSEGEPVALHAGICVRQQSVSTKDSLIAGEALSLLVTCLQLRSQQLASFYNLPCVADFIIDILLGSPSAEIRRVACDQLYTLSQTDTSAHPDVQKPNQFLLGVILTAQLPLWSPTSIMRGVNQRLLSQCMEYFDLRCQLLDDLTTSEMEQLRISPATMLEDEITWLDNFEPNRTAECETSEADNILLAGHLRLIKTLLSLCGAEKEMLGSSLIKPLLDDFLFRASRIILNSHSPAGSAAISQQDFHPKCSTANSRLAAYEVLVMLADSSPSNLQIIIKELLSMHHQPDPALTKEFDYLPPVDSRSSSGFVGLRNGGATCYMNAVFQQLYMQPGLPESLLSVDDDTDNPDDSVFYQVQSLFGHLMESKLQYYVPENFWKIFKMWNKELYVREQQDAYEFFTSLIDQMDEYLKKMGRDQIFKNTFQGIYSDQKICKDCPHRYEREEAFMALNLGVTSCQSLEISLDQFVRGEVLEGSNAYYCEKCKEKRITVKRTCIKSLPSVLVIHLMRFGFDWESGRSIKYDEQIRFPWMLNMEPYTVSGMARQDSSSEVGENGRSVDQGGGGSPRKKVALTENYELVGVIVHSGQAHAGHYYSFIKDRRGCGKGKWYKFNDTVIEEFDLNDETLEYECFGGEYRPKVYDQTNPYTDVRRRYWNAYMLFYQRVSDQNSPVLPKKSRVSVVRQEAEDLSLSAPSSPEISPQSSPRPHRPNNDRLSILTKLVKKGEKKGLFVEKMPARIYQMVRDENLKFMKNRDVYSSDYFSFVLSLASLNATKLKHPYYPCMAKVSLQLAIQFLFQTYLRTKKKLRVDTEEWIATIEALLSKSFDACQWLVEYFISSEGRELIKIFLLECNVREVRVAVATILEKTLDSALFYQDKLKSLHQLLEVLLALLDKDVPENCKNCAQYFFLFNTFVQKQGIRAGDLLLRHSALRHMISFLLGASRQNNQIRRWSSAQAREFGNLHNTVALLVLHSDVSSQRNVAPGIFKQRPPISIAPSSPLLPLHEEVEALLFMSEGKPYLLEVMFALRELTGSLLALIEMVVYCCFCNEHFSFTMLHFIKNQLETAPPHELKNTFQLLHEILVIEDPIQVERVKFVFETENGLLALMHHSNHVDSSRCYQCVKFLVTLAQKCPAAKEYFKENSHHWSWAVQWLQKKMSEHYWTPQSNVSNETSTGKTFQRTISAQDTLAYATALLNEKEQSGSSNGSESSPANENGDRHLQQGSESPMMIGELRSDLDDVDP
How it was run: as §1

USP25 = target: T3, USP25 (UniProt Q9UHP3)
T3 sequence (whole entry): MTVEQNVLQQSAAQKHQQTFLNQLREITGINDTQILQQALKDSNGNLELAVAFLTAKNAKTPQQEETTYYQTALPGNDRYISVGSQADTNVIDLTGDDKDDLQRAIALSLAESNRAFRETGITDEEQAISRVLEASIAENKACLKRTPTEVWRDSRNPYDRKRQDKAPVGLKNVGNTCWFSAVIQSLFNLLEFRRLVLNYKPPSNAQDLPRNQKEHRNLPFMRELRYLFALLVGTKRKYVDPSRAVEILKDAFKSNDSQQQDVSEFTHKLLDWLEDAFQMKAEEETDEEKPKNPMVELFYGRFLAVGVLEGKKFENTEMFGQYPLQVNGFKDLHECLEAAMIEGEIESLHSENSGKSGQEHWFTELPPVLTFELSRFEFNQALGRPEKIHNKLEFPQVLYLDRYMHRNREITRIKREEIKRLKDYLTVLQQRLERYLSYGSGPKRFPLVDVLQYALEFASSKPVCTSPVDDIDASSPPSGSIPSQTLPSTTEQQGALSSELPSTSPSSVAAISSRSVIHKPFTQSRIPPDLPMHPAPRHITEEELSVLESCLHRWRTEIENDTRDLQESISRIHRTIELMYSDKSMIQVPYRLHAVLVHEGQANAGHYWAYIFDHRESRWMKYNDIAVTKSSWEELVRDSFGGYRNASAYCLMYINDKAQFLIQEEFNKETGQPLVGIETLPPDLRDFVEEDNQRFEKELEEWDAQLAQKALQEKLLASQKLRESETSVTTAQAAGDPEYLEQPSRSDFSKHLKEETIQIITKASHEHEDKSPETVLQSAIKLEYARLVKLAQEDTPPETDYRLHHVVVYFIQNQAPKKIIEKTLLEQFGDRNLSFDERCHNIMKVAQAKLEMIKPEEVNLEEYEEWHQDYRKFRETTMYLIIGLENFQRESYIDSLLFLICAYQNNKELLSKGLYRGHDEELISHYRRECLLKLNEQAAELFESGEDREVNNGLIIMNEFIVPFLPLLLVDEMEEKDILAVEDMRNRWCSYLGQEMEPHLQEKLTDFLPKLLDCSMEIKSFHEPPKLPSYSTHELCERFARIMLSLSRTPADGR
How it was run: as §1

USP28 = target: T4, USP28 (UniProt Q96RU2)
T4 sequence (whole entry): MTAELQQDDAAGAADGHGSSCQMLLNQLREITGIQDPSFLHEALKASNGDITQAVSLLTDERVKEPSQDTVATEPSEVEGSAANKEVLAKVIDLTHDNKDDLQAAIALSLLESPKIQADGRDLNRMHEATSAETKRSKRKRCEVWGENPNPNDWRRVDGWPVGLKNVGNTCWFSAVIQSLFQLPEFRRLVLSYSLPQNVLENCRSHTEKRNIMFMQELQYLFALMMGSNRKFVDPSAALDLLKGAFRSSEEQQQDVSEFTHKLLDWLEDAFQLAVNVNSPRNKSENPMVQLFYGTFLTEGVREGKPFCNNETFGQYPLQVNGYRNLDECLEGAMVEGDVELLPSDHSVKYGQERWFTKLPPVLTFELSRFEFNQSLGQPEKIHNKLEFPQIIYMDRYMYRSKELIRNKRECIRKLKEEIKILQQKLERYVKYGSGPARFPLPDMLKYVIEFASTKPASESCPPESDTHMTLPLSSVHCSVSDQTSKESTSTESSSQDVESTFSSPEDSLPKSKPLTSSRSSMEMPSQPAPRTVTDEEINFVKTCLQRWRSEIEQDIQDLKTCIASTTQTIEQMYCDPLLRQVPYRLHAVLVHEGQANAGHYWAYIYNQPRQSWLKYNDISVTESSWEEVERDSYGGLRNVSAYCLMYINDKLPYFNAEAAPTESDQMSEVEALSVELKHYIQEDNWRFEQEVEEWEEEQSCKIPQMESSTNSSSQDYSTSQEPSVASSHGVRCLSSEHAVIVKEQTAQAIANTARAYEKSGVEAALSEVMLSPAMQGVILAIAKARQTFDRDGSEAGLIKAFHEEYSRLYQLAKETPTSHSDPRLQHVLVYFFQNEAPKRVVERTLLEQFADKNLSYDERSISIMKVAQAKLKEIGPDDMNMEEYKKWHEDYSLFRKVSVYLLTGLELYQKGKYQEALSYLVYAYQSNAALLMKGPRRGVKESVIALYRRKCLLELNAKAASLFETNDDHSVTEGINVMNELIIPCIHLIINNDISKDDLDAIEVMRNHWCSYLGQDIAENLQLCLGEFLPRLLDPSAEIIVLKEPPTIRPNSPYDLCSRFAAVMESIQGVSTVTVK
How it was run: as §1

Measured: log2 ratio of Biotin-Ahx-Ub-VS probe labelling

CN(Cc1nc2ccccc2[nH]1)C(=O)CCl.Cl
inactive: USP19 -0.0932 | USP22 0.243 | USP24 -0.721 | USP25 0.0889 | USP28 -0.218
